Screening results deposited in PubChem BioAssay by several laboratories.
CYP2C19 inhib: blockers of cytochrome P450 2C19 activity – biochemical, luminescence, ADME assay, primary screen; P33261; CYP2C19 Supersomes, luciferin-H EGE luminescence, 30 min; inhibition, % at 5 µM; actives 21% (n = 96,000);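 active means CYP2C19 inhibition above a set limit at 5 µM in the primary screen, cut at about 50% in these data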;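 further: plate controls were negative control wells for no effect and 2.5 mM tranylcypromine positive control for full effect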
CYP2C9 inh: blockers of cytochrome P450 2C9 activity – biochemical, luminescence, ADME assay, primary screen. inhibition, % at 5 µM. P11712. actives 20% (n = 96,000). CYP2C9 Supersomes, luciferin-H conversion;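 active means blocking of liver enzyme CYP2C9 beyond about 50% at 5 µM, limit read from the data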
Target sequence (P11712 whole entry, looked up): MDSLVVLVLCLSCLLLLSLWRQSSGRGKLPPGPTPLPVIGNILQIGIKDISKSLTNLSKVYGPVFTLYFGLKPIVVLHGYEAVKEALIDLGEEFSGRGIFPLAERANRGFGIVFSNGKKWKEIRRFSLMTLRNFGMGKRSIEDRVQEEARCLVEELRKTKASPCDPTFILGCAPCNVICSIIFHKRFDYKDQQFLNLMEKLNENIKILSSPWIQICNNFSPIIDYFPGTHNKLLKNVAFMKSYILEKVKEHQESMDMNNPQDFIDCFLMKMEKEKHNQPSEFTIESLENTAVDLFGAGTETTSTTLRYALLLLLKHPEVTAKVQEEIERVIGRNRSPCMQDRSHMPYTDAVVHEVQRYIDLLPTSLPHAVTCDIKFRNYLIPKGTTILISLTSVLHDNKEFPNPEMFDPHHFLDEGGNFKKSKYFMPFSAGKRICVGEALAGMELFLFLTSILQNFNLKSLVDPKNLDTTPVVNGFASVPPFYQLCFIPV
MRP resist rev: reversal of MRP1-mediated doxorubicin resistance, primary screen, H69AR cells, doxorubicin co-treatment; H69AR cells + 2 uM doxorubicin, CellTiter-Glo, 72 h; differential viability (reversal), % at 10 µM; actives 0.04% (n = 85,000);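 active means viability drop by adding the cancer drug above about 55%, with treated viability meeting a 40% cutoff, limit read from the data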;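 further: viability without doxorubicin minus viability with 2 µM doxorubicin for each compound; larger differential means the compound sensitizes cells more to doxorubicin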
MRP1 act: H69AR viability gain despite doxorubicin, primary screen, MRP-1 activator project, H69AR cells, CellTiter-Glo; viability rescue; viability increase, % at 10 µM; actives 0.61% (n = 140,000);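 active means viability gain under doxorubicin at or above a set limit, the compound median plus 3 SD, cut at about 4.7% in these data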;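 further: MRP-1 overexpressing cells given doxorubicin 25 µM after compound pretreatment; 18-22 h compound pretreatment then 72 h with doxorubicin before readout; 0% = doxorubicin-only wells and 100% = vehicle-treated cells without doxorubicin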
CYP2C9 activ: human CYP2C9 activators, primary screen, biochemical, luminescence; recombinant CYP2C9, luciferin-H conversion; stronger effect = higher value; factor 1 = untreated enzyme, 0 = blocked; activation factor at 5 µM; actives 1.4% (n = 96,000);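 active means activation factor of 2 or more for CYP2C9 at a 5 µM dose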;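 further: 0 = sulfaphenazole-blocked wells and 1 = vehicle-only wells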
CYP2C19 act: human CYP2C19 activators, primary screen, biochemical, luminescence | Cytochrome P450 2C19 (Homo sapiens), P33261 | recombinant CYP2C19, luciferin-H EGE luminescence; stronger effect = higher value; 0 = fully inhibited enzyme, 1 = untreated enzyme | activation factor at 5 µM | 96,000 tested, under 10 active | AID 1025, 2008;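 active means activation factor of at least 2 at 5 µM in the primary screen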;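 further: 0 = wells with 2.5 mM tranylcypromine and 1 = vehicle-only wells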
The depositor's hits bear a star; x = not tested or not shown. This is a sample that favours compounds with a hit; in the whole collection about 21% have one here.

SMILES	CYP2C19 inhib	CYP2C9 inh	MRP resist rev	MRP1 act	CYP2C9 activ	CYP2C19 act
COc1ccc(S(N)(=O)=O)cc1C(=O)NCC1(N2CCCCC2)CCCCC1	1	-7	6	-2	1.1	1
CCCCN(CC)S(=O)(=O)N1CCC(C(=O)NCc2ccc(F)cc2)CC1	58*	47	5	-1	0.5	0.4
Cc1c(C(=O)N2CCN(CCc3ccccc3)CC2)oc2ccccc12	73*	-25	22	-3	1.3	0.3
CCC(C)NS(=O)(=O)c1ccc(OC)c(Cl)c1Cl (stereo unspecified)	70*	-36	x	-1	1.4	0.3
CNc1cc(CS(=O)c2ccccc2)nc(-c2ccccc2)n1 (stereo unspecified)	93*	3	x	-1	1	0.1
CC(/C=C1\SC(=S)N(CCCC(=O)Nc2ccc(C(=O)O)cc2)C1=O)=C\c1ccccc1	x	x	x	13*	x	x
COc1ccc2cc(C(N)=O)/c(=N/NC(=O)c3ccco3)oc2c1	x	x	x	-4	x	x
COC(=O)c1sc2ccccc2c1NC(=O)c1coc2ccccc2c1=O	x	x	x	0	x	x
O=C(CN1CCCCCC1)Nc1ccc(F)c(F)c1F	72*	8	0	0	0.9	0.3
COc1ccc(CCNC(=S)Nc2cc(C)ccc2C)cc1	67*	54*	-2	-2	0.5	0.3
O=C(c1ccc2nc(N3CCOCC3)sc2c1)N1CCC2(CC1)OCCO2	x	x	24	x	x	x
O=C(c1ccco1)N1CCN(Cc2cccc(F)c2)CC1	43	-2	-8	-3	1	0.6
CC1CCN(Cc2ccc(NC(=O)CC3Oc4ccccc4NC3=O)cc2)CC1 (stereo unspecified)	-9	3	-44	-2	1	1.1
CC(C)(C)c1nnc(N/N=C/c2ccc(Br)cc2)n(N)c1=O	x	x	x	2	x	x
Cn1cccc1CC(=O)NNC(=O)Nc1ccc(F)cc1	x	x	x	0	x	x
O=C(CN1C(=O)CCC1=O)Nc1nc(-c2ccc(Cl)s2)cs1	x	x	x	-2	x	x
CCOC(=O)c1cnn(-c2ccccc2)c1N	10	3	8	1	1	0.9
O=C(CC12CCC(CC1)C2)NCc1ccc2c(c1)OCO2	x	x	7	-2	x	x
O=C(c1ccc(-c2ccc([N+](=O)[O-])cc2)o1)N1CCCCC1	x	x	x	-4	x	x
Cn1cccc1C(C(=O)NC1CCCCC1)N(C(=O)Cc1cccs1)C1CC1 (stereo unspecified)	92*	12	-1	-3	0.9	0.1
Cc1cc(Nc2ccccc2)c2c([N+](=O)[O-])c(C)cc(C)c2n1	78*	81*	x	-2	0.2	0.2
CC(C)c1ccc(CN2CC(C(=O)O)CC2=O)cc1 (stereo unspecified)	6	22	18	-2	0.8	0.9
O=C(N1CCOCC1)N1CCN(c2ccccc2)CC1	33	10	1	-4	0.9	0.7
COc1ccc(-c2nc3ccccc3c(=O)n2NC(=O)c2cccnc2Cl)cc1OC	x	x	x	-1	x	x
CCN1CCN(c2ncnc3c2cnn3-c2ccccc2)CC1	13	8	13	0	0.9	0.9
SMILES	CYP2C19 inhib	CYP2C9 inh	MRP resist rev	MRP1 act	CYP2C9 activ	CYP2C19 act
CC(C)CCNC(=O)CN(Cc1ccc2c(c1)OCO2)C(=O)CCC(=O)Nc1ccccn1	12	34	-3	-4	0.7	0.9
Cc1cc(C)n(CCc2nc(-c3ccc(-c4ccccc4)cc3)cs2)n1	x	x	x	7.3*	x	x
Fc1ccc(C(c2nnnn2C2CCCC2)N(Cc2ccco2)CC2CCCO2)cc1 (stereo unspecified)	38	13	-16	0	0.9	0.6
Cc1ccc(F)cc1NC(=O)C1CCCN(c2ncccn2)C1 (stereo unspecified)	94*	94*	7	-2	0.1	0.1
O=[N+]([O-])c1cc(S(=O)(=O)N2CCCC2)ccc1N/N=C/c1cccs1	11	11	5	-4	0.9	0.9
CCn1c(SCc2nc3ccccc3[nH]2)nnc1-c1cccnc1	78*	-32	-1	0	1.3	0.2
CCCCCCCCCCNC(=O)C(=O)Nc1ccccn1	55*	1	15	-3	1	0.4
Cc1ccc(-c2nn(C)c(=O)c3ccccc23)cc1CNS(C)(=O)=O	6	-135	-4	-2	2.3*	0.9
